Results on 36 molecules are retold here after PubChem BioAssay.

This assay deals with Sam68 (KHDRBS1). Description: compounds binding KHDRBS1 protein – biochemical, small-molecule microarray, 635 nm fluorescence, primary screen (AID 1125).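 Note: score merges 667 nm channel intensity with signal to noise over triplicate slides.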 The settings on record: higher = more signal.
The molecule `COC(=O)[C@@]1(Cc2ccc(OC)cc2)[C@@H]2[C@@H](CC(=O)[C@H]2CC(=O)C(=O)N(C)C)CN1C(=O)c1ccccc1` showed a composite z-score of 1.32. In the case of `COC(=O)C(CC#Cc1ccc2c(c1)[C@]1(C(=O)N2)[C@H](C(=O)N2CCCCCCC2)[C@H]2C(=O)O[C@H](c3ccccc3)[C@H](c3ccccc3)N2[C@@H]1c1ccc(OCCO)cc1)C(=O)OC`, the composite z-score was 1.33. For `COc1ccc(CCNC(=O)[C@@]2(c3ccc([N+](=O)[O-])cc3)CC(=O)N(C3CCCCC3)[C@@H]2c2ccc(CO)cc2I)cc1` the value was 0.962; for `COc1c(C)cc(-c2cc3c(c(CCc4ccccc4)n2)[Si](C(C)C)(C(C)C)O[C@H]3c2ccccc2)cc1C`, -0.423. For the molecule `CCCCC(=C=CC[C@@H](O)c1ccccc1OCCO)C[C@@H](O)c1ccccn1`, the composite z-score was found to be 0.81.

Consider `[N-]=[N+]=NCc1ccccc1C[C@]1(C(=O)N2CCCCC2)COC(c2ccc(OCCCO)cc2)=N1`, for which the composite z-score turned out to be 1.24. The molecule `COc1cccc(C)c1NC(=O)O[C@H]1[C@H](OC(=O)Nc2ccccc2-c2ccccc2)[C@@H](OC(=O)Nc2ccccc2-c2ccccc2)[C@@H](OC)O[C@@H]1CO` gave a composite z-score of 1.3. Consider `O=C1C2C=CC(C(O)c3ccccn3)N(Nc3ccc([N+](=O)[O-])cc3)C2C(=O)N1c1ccccc1` (stereo unspecified), for which the composite z-score was determined as 0.102. `CCOC(=O)C1=C[C@@H](C(C)(C)C)N(S(=O)(=O)c2ccc(C)cc2)[C@H]1c1ccc(OC)cc1` came in with a composite z-score of 1.3. The figure for `O=C1NC(=O)C2C1C=CC(C(O)C(c1ccccc1)c1ccccc1)N2Nc1ccccn1` (stereo unspecified) is -0.0644; for `CCCCCCc1nc(-c2ccc(OC)nc2)c(C)c2c1[Si](C(C)C)(C(C)C)OC2` it is 0.18. The molecule `CC(C)Cc1ccc(CN2CC[C@@H](NC(=O)c3ccccc3)C2)cc1` yielded a composite z-score of -0.252. Molecule `COCCOC(=O)N1C(=O)[C@@]2(c3cc(C#CC4=CCCCC4)ccc31)[C@H](c1ccc(O)cc1)N1[C@H](c3ccccc3)[C@H](c3ccccc3)OC(=O)[C@H]1[C@@H]2C(=O)N1CCc2cc(OC)c(OC)cc2C1` came in with a composite z-score of 1.28.

In turn, `Cc1ccc(S(=O)(=O)N2[C@@H](c3ccccc3)C(C(=O)O)=CC[C@H]2c2ccc(F)cc2)cc1` returned a composite z-score of 1.18. As for `COc1ccc([Si](C)(C)[C@H]2[C@H](CC(=O)N3CCC[C@H]3CO)O[C@@]3(C(=O)N(Cc4cccc(N5CCCCC5=O)c4)c4ccccc43)[C@@H]2C)cc1`, the composite z-score was 1.31. For `[N-]=[N+]=Nc1ccccc1C[C@@]1(C(=O)NCc2ccccc2)N=C(c2ccc(OCCCO)cc2)O[C@@H]1c1ccccc1` the value was 1.3. The molecule `[N-]=[N+]=NCc1ccccc1[C@H]1OC(c2ccc(OCCCO)cc2)=N[C@@]1(CCS(=O)(=O)c1ccccc1)C(=O)O` displayed a composite z-score of 0.367.

For the molecule `CCOC(=O)C[C@H]1[C@H](OC(=O)c2cc3ccccc3oc2=O)[C@@H](NC(=O)Cc2ccc(OC)cc2)c2cc(OCCCO)ccc2N1C(=O)Cc1ccc(OC)cc1`, the composite z-score worked out at 0.23. Molecule `C=C(C(=O)CC[C@@H](OC(=O)c1ccccc1-c1ccccc1C(=O)O)c1cccc(OCCO)c1)C(C)C` displayed a composite z-score of 0.152. The figure for `COC(=O)[C@@]1(Cc2ccc(F)cc2)[C@@H]2C(=CC(=O)[C@H]2CC(=O)C(=O)N2CCCC2)CN1C(=O)c1ccccc1` is 1.22; for `CC(C)(C)OC(=O)CC[C@]1(C(N)=O)N=C(c2ccc(OCCCO)cc2)O[C@H]1c1ccccc1N=[N+]=[N-]` it is 0.522; for `COc1ccc([Si](C)(C)[C@@H]2[C@@H](CC(=O)N3CCC[C@H]3CO)O[C@]3(C(=O)N(Cc4cccc(N5C(=O)c6cccc7cccc5c67)c4)c4ccccc43)[C@H]2C)cc1` it is 0.905. `COC(=O)C(CC#Cc1ccc2c(c1)[C@]1(C(=O)N2)[C@H](c2ccccc2OCCO)N2[C@H](c3ccccc3)[C@H](c3ccccc3)OC(=O)[C@H]2[C@@H]1C(=O)N1CCN(c2ncccn2)CC1)C(=O)OC`: the composite z-score came out at 1.31.

In turn, `COc1ccc(C(=O)Nc2ccc(CN3C(=O)[C@]4(O[C@H](CC(=O)N(CCO)Cc5ccccc5)[C@@H]([Si](C)(C)c5ccc(OC)cc5)[C@@H]4C)c4ccccc43)cc2)cc1` gave a composite z-score of 1.35. Regarding `COCCOC(=O)N1C(=O)[C@@]2(c3cc(C#CCCO)ccc31)[C@H](c1ccc(O)cc1)N1[C@H](c3ccccc3)[C@H](c3ccccc3)OC(=O)[C@H]1[C@@H]2C(=O)NC[C@H](O)c1ccccc1`, the composite z-score came out at 1.29.

`COc1ccc(NN2C(C(O)c3ccccc3)C=CC3C(=O)N(C4CCCCC4)C(=O)C32)cc1` (stereo unspecified) showed a composite z-score of 1.32.

As to `COc1ccc([Si](C)(C)[C@H]2[C@H](CC(=O)N(CCO)Cc3ccccc3)O[C@@]3(C(=O)N(Cc4ccc(N5C(=O)c6cccc7cccc5c67)cc4)c4ccccc43)[C@@H]2C)cc1`, the composite z-score turned out to be 0.747. For `COc1ccc([Si](C)(C)[C@H]2[C@H](CC(=O)N3CCC[C@H]3CO)O[C@@]3(C(=O)N(C)c4c(Br)cc(C)cc43)[C@@H]2C)cc1` the value was 1.3.

The molecule `COCCOC(=O)N1C(=O)[C@@]2(c3cc(C#CCCO)ccc31)[C@H](C(=O)N1CCN(c3ncccn3)CC1)[C@H]1C(=O)O[C@H](c3ccccc3)[C@H](c3ccccc3)N1[C@@H]2c1ccc(OCCO)cc1` had a composite z-score of 1.29.

In turn, `COc1ccc([Si](C)(C)[C@H]2[C@H](CCO)O[C@@]3(C(=O)N(Cc4ccccc4)c4ccc(NC(=O)[C@H](C)O)cc43)[C@@H]2C)cc1` displayed a composite z-score of 0.463. The molecule `COc1cc(CO)cc(I)c1O[C@H]1C=C(C(=O)NCCO)C[C@@H](N(CCN2CCOCC2)C(=O)C2CCCO2)[C@@H]1O` (stereo partly specified) registered a composite z-score of -0.0878. For `O=C(c1ccccc1)N1Cc2ccccc2C[C@@]2(N=C(c3ccc(OCCCO)cc3)O[C@H]2c2ccccc2)C1=O` the value was 1.3; for `COCCCNC(=O)[C@@]1(Cc2ccccc2I)c2ccccc2C(=O)N(Cc2ccccc2OC)[C@H]1c1ccc(CO)cc1`, 0.614; for `CN(C)C(=O)[C@]1(CCS(=O)(=O)c2ccccc2)N=C(c2ccc(OCCCO)cc2)O[C@@H]1c1ccccc1CN=[N+]=[N-]`, 1.3. `C=CCC(OC(C)=O)[C@@H]1[C@@H](N(Cc2ccc(-c3ccccc3)cc2)C(=O)Cc2ccc(OC)cc2)c2cc(OCCCO)ccc2N1C(=O)c1ccc2ccccc2c1` (stereo partly specified) registered a composite z-score of 0.0843. Regarding `COc1cccc(C)c1NC(=O)O[C@H]1[C@H](OC(=O)Nc2ccccc2)[C@@H](OC(=O)Nc2ccccc2)[C@@H](OC)O[C@@H]1CO`, the composite z-score amounted to 1.29.
